Results filed as inconclusive are left out. The source made the active and inactive calls. Calls come from the whole dose curve.
Potency is the fitted concentration of half-maximal effect.

The nature of the assay: Cell Viability - HepG2 (AID 433).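 Note: potency for ATP loss meaning cytotoxicity.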 As to conditions: qHTS. The source says:
NIH Chemical Genomics Center [NCGC]
NIH Molecular Libraries Screening Centers Network [MLSCN]
National Institutes of Environmental Health Sciences [NIEHS]
National Toxicology Program [NTP]
We have developed a 1536-well cell-based assay for quantitative high throughput screening (qHTS) against a number of cell lines to determine in vitro cytotoxicity of small molecules. This particular assay uses the HepG2 cell line which is derived from hepatocellular carcinoma.
NCGC Assay Protocol Summary:
The CellTiter-Glo luminescent cell viability assay (Promega) is a homogeneous method to measure the number of viable cells in culture. The end point readout of this assay is based on quantitation of intracellular ATP, an indicator of metabolic activity, using the luciferase reaction. Luciferase catalyzes the oxidation of beetle Luciferin to oxyluciferin and light in the presence of ATP. The luminescent signal is proportional to amount of ATP present.
Using the CellTiter-Glo luminescent cell viability assay, the amount of cellular ATP was measured in the HepG2 cell line with complete culture medium following compound treatment for 40 hours. The assay was performed in opaque white Kalypsys 1536-well plates. In the screen, tamoxifen and doxorubicin were used as positive controls. Library compounds were measured for their ability to cause acute toxicity in the cell line, as reflected by a decrease in intracellular ATP levels, in a concentration-dependent manner. Data were normalized to the controls for basal activity (DMSO only) and 100% inhibition (100 uM tamoxifen). AC50 values were determined from concentration-response data modeled with the standard Hill equation.
qHTS protocol fo CellTiter Glo HepG2 cellular assay
[Step] [Parameter] [Value] [Description]
1. Reagent; 5 uL; 1500 HepG2 cells/well
2. Time; 5 hr; 37 °C incubation
4. Controls; 23 nL; Tamoxifen 0.34 uM to 100 uM & Doxorubicin 0.02 nM to 100 uM
5. Time; 40 hr; 37 °C incubation
6. Reagent; 5 uL; CellTiter Glo reagent
7. Time; 20 min; Room Temperature
8. Detection; Luminescence; Viewlux plate reader
Keywords: cell viability, cytotoxicity, HepG2 cell line, luminescence, NTPHTS, NTPHTS_NCGC, NIEHS, EPA, DSSTox, MLSMR, MLSCN, NIH Roadmap, qHTS, NCGC
(In general: qHTS replaces the single test concentration by a dilution series.)
On to `CCN(N=O)C(N)=O`, for which the Potency was > 92 µM (inactive).
In the case of `C=CCc1cc(OC)c2c(c1)OCO2`, the Potency is > 92 µM (inactive).
As for `CCC(Cl)[N+](=O)[O-]` (stereo not given), the Potency is > 92 µM (inactive).
As to `Cc1cccc(N)c1C`, the Potency is > 92 µM (inactive).
In the case of `CCOP(=S)(OCC)SCCSCC`, the Potency is > 92 µM (inactive).
`Cc1cc(-c2ccc(N)c(C)c2)ccc1N`: the Potency was > 92 µM (inactive).
For `Oc1cc(Cl)c(Cl)c(Cl)c1Cl` the value was 53.3 µM (active); for `C=CCCC#N`, > 92 µM (inactive); for `CC(C)(Cl)[N+](=O)[O-]`, > 92 µM (inactive).
With `O=c1ccc(=O)[nH][nH]1`, the Potency is > 92 µM (inactive).
For the molecule `Brc1ccc(Oc2ccc(Br)cc2Br)c(Br)c1`, the Potency was > 92 µM (inactive).
For the molecule `Cc1ccccc1[N+](=O)[O-]`, the Potency is > 92 µM (inactive).
On to `Nc1cc(Cl)cc(Cl)c1`, for which the Potency is > 92 µM (inactive).
Take `Nc1ccc(Cc2ccc(N)cc2)cc1`: the Potency was > 92 µM (inactive).
With `Cc1cc(Cl)ccc1O` the figure was > 92 µM (inactive); with `CCN(CC)CCO`, > 92 µM (inactive).
In the case of `N#CCCCCC#N`, the Potency was > 92 µM (inactive).
For `CSSC`, the Potency is > 92 µM (inactive).
For `NNC(N)=S`, the Potency was > 92 µM (inactive).
With `Cc1coc2c1CCC(C)C2` (stereo not given) the figure was > 92 µM (inactive); with `OCC(Cl)CCl` (stereo not given), > 92 µM (inactive); with `C=CCO`, > 92 µM (inactive).
For `C[N+](=O)[O-]` the value was > 92 µM (inactive); for `C=COC(C)=O`, > 92 µM (inactive).
On to `Nc1ccc(-c2ccccc2)cc1`, for which the Potency was > 92 µM (inactive).
For the molecule `Cc1ccc(N)c(N)c1`, the Potency is > 92 µM (inactive).
As to `c1ccc(P(c2ccccc2)c2ccccc2)cc1`, the Potency was > 92 µM (inactive).
Turning to `CCCCCC[N+](=O)[O-]`, the Potency was > 92 µM (inactive).
Regarding `O=C(O)CCl`, the Potency is > 92 µM (inactive).
Consider `COP(=S)(OC)SCn1nnc2ccccc2c1=O`, for which the Potency is > 92 µM (inactive).
On to `CC(C)CC(C)N` (stereo not given), for which the Potency was > 92 µM (inactive).
Take `ClCCOCCCl`: the Potency is > 92 µM (inactive).
In the case of `Nc1ccc(Oc2ccc(N)cc2)cc1`, the Potency was > 92 µM (inactive).
In the case of `CC(C)(C)OOC(=O)c1ccccc1`, the Potency is > 92 µM (inactive).
For `Oc1cccc(Cl)c1`, the Potency was > 92 µM (inactive).
For `CCOC(=O)C1OC1(C)c1ccccc1` (stereo not given), the Potency is > 92 µM (inactive).
For the molecule `N#C/C=C/C#N`, the Potency is > 92 µM (inactive).
Turning to `CCCCC(=O)Cl`, the Potency is > 92 µM (inactive).
Regarding `O=C(O)C(Br)CBr` (stereo not given), the Potency was > 92 µM (inactive).
In the case of `CC(Cl)CCl` (stereo not given), the Potency was > 92 µM (inactive).

Source of the values: PubChem BioAssay (NCATS).
